# Measured values published in PubChem BioAssay (NCATS).
# Values joined by “and” are separate entries in the source; they are usually repeats but may differ in a detail not shown here. Equal entries are not always repeated. Inconclusive results are not listed. A number with no mark means an inactive call. Active and inactive are the calls of the source. Calls come from the whole dose curve; as a rule, active = well fitted curve in the direction sought with a large enough effect; inconclusive = small, poorly fitted or top-dose-only effect, or another doubt; inactive = no such curve, though single readings can be large; an effect the other way counts as inactive or inconclusive.
# Experiments:
# [1] = Viability qHTS for spleen associated tyrosine kinase inhibitor (SYKi) drug resistant MV4-11 cells (AID 1963824); note: nearly all actives have a fitted effect of over 35% in size
# Outline: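 CellTiter-Glo luminescence, read 10 min after reagent addition, reports viability after a 72 hr compound exposure. Cells are an MV4-11 line made resistant to SYK inhibition, seeded at 500 per well onto compound-containing plates.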
# [2] = Cellular viability qHTS for adrenocortical cancer (ACC) cell line SW-13 (AID 1963989); conditions: SW-13 ACC cells viability, CellTiter-Glo, 48 h; activity (max response): active compounds read low; note: nearly all actives have a fitted effect of over 65% in size;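 for activity (max response): cells grown in serum-free medium with ITS supplement; % is set by controls: 0 for no effect and ±100 for the full control effect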
# Outline: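 Viability was read as CellTiter-Glo luminescence after 48 h compound treatment (up to 46 uM final) of SW-13 cells grown serum-free; titration curves were fit with a four-parameter logistic model to give IC50 and efficacy.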
# [3] = Cellular viability qHTS for adrenocortical cancer (ACC) cell line NCI-H295R (AID 1963990); note: nearly all actives have a fitted effect of over 60% in size
# Outline: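 CellTiter-Glo ATP luminescence, read 48 h after compound addition, measured viability of NCI-H295R adrenocortical cells grown serum-free with ITS. Final concentrations spanned up to 46 uM. Data normalized to DMSO and doxorubicin, fitted for IC50 and maximal response.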
# Potency is the fitted concentration of half-maximal effect.
Structure (SMILES),Potency [1],activity (max response) [2] [%],Potency [3],Potency [2]
CC(C)n1c(=O)cc(N[C@@H](C)c2ccccc2)[nH]c1=O,11.8 µM (active),6.06,inactive,
COc1ccc2cc(C=O)ccc2c1,inactive,8.85,inactive,
C[C@H]1CNCCCN1S(=O)(=O)c1cccc2cncc(F)c12,inactive,-17.2,inactive,
O=C(Nc1nccs1)C(c1cc(F)ccc1O)N1Cc2ccccc2C1=O (configuration not stated),16.6 µM (active),-2.19,inactive,
CC[C@@]1(O)C(=O)OCc2c1cc1n(c2=O)Cc2c-1nc1cc(F)c(C)c3c1c2[C@@H](N)CC3,0.0042 µM (active),,5.01 µM (active),0.794 µM (active)
C=CC(=O)Nc1cccc(Oc2nc(Nc3ccc(N4CCN(C)CC4)c(F)c3)nc3[nH]ccc23)c1,0.525 µM (active),,8.91 µM (active),2.82 µM (active)
COc1nc(N)nc2c1ncn2C1OC(CO)C(O)C1O (configuration not stated),inactive,12,inactive,
CCCN1CCCC[C@H]1C(=O)Nc1c(C)cccc1C,inactive,4.43,inactive,
NCC1CCC(C(=O)O)CC1 (configuration not stated),inactive,10.7,inactive,
CC(CNC1CCCCC1)OC(=O)c1ccccc1 (configuration not stated),inactive,-5.58,inactive,
CCCC(=O)O[C@]1(C(=O)CC)CC[C@H]2[C@@H]3CCC4=CC(=O)CC[C@]4(C)[C@H]3[C@@H](O)C[C@@]21C,inactive,0.342,inactive,
CCOC(=O)[C@@](C)(N)Cc1ccc(O)c(O)c1,inactive,-4.97,inactive,
COCCOc1ccc(N2CCN(CCn3ncc4c3nc(N)n3nc(-c5ccco5)nc43)CC2)cc1,0.103 µM (active),-19.9,inactive,
CC(C)(C)C(=O)C(Oc1ccc(Cl)cc1)n1ccnc1 (configuration not stated),20.6 µM (active),-11.3,inactive,
CN[C@@H](C)C(=O)N[C@H](C(=O)N1CCC[C@H]1C(=O)Nc1sc(-c2ncco2)nc1-c1ccccc1)C1CCCCC1,0.59 µM (active),-5.71,inactive,
COc1cc(N2CCC(N3CCN(C)CC3)CC2)ccc1Nc1ncc(Cl)c(Nc2ccccc2P(C)(C)=O)n1,130 nM (active) and 23.5 nM (active),,1.12 µM (active),1 µM (active)
S=c1[nH]c2ccccc2s1,0.545 µM (active),3,inactive,
Oc1ccc(Cl)cc1Sc1cc(Cl)ccc1O,15 µM (active),,4.11 µM (active),3.26 µM (active)
CCOc1ccc2ccccc2c1C(=O)N[C@@H]1C(=O)N2[C@@H]1SC(C)(C)[C@@H]2C(=O)O,inactive,2.64,inactive,
Cc1ccc(Sc2ccccc2N2CCNCC2)c(C)c1,4.68 µM (active),,3.55 µM (active),25.1 µM (active)

Structure (SMILES),Potency [1],activity (max response) [2] [%],Potency [3],Potency [2]
CN1CCCN=C1COC(=O)C(O)(c1ccccc1)C1CCCCC1 (configuration not stated),inactive,6.26,inactive,
CC[C@H](NC(=O)[C@H](CS(=O)(=O)CC1CC1)N[C@@H](c1ccc(F)cc1)C(F)(F)F)C(=O)C(=O)NC1CC1,inactive,-11.3,inactive,
C/C=C/C=N/NC(=O)c1ccncc1,inactive,-0.764,inactive,
Cc1cccn2c(=O)c(-c3nnn[nH]3)cnc12,inactive,-1.53,inactive,
CCN(CC)CC(=O)OCC(=O)[C@@]1(O)CC[C@H]2[C@@H]3CCC4=CC(=O)CC[C@]4(C)[C@H]3[C@@H](O)C[C@@]21C,inactive,11.9,inactive,
CC(C)(C)C(O)/C=C/c1ccc2c(c1)OCO2 (configuration not stated),inactive,-8.69,inactive,
CC(=O)[C@H]1CC[C@H]2[C@@H]3C[C@H](C)C4=CC(=O)CC[C@]4(C)[C@H]3[C@@H](O)C[C@]12C,23.7 µM (active),8.53,inactive,
COc1cccc(-c2cc(F)ccc2C2Cc3nc(N)nc(C)c3C(=O)N2)n1 (configuration not stated),0.0186 µM (active),,0.0501 µM (active),0.112 µM (active)
COc1nc(OCc2cccc(-c3ccccc3)c2C)ccc1CNCCNC(C)=O,3.72 µM (active),,6.31 µM (active),7.94 µM (active)
Cn1cc[nH]c1=S,inactive,12,inactive,
CC(=O)OCC1=C(C(=O)O)N2C(=O)[C@@H](NC(=O)Cc3cccs3)[C@H]2SC1,inactive,10.2,inactive,
Nc1c2c(nc3c1CCC3)CCCC2,inactive,-9.88,inactive,
Cc1cc(C)nc(NS(=O)(=O)c2ccc(N)cc2)n1,inactive,6.1,inactive,
c1cnc(N2CCN(Cc3ccc4c(c3)OCO4)CC2)nc1,inactive,6.56,inactive,
NC(N)=NN=C(/C=C/c1ccc([N+](=O)[O-])o1)/C=C/c1ccc([N+](=O)[O-])o1,5.31 µM (active),,1.03 µM (active),2.59 µM (active)
O=C1OC2(CCC(C(=O)Nc3ccn(-c4ccccc4F)n3)CC2)c2cnccc21 (configuration not stated),4.17 µM (active),-3.21,inactive,
O=C(CS(=O)Cc1ccco1)NC/C=C\COc1cc(CN2CCCCC2)ccn1 (configuration not stated),inactive,2.9,inactive,
CC[C@]12C=CCN3CC[C@@]4(c5cc([C@@]6(C(=O)OC)C[C@H]7C[C@@H](C(C)(F)F)CN(Cc8c6[nH]c6ccccc86)C7)c(OC)cc5N(C)[C@H]4[C@@](O)(C(=O)OC)[C@@H]1OC(C)=O)[C@@H]32,0.0494 µM (active),,0.548 µM (active),0.123 µM (active)
C[n+]1c2cc(N)ccc2cc2ccc(N)cc21 (tested in a mixture with another compound),1.88 µM (active),,1.3 µM (active),2.31 µM (active)
CO[C@@H]1[C@@H](O)[C@H](O)[C@@H](n2c3c(Cl)cccc3c3c4c(c5c6cccc(Cl)c6[nH]c5c32)C(=O)NC4=O)O[C@H]1CO,0.742 µM (active),,5.62 µM (active),0.316 µM (active)

Structure (SMILES),Potency [1],activity (max response) [2] [%],Potency [3],Potency [2]
Cc1cc(C)c2c(c1)[C@@H](N(Cc1cc(C(F)(F)F)cc(C(F)(F)F)c1)c1nnn(C)n1)CCCN2CC1CCC(C(=O)O)CC1 (some centres not stated),18.6 µM (active),-23.9,inactive,
COc1ccc([C@@H]2CC(=O)c3c(O)cc(O[C@@H]4O[C@H](CO[C@@H]5O[C@@H](C)[C@H](O)[C@@H](O)[C@H]5O)[C@@H](O)[C@H](O)[C@H]4O)cc3O2)cc1O,8.33 µM (active),3.7,inactive,
CN(C)C/C=C/C(=O)Nc1ccc(C(=O)N2CCC[C@@H](Nc3ncc(Cl)c(-c4c[nH]c5ccccc45)n3)C2)cc1,0.0934 µM (active),,10 µM (active),0.251 µM (active)
CC(C)(C)CC(C)(C)c1ccc(O)c(Cc2ccc(Cl)cc2Cl)c1,15 µM (active),,5.8 µM (active),16.4 µM (active)
CNC(=O)CCc1cc(-c2ccc(-c3ccc(C(F)(F)F)cc3)cc2)n(-c2ccc(N3CCNCC3)cc2)n1,2.09 µM (active),,7.08 µM (active),3.98 µM (active)
N#Cc1ccnc(N2C(=O)CC[C@H]2C(=O)N(c2cncc(F)c2)C(C(=O)NC2CC(F)(F)C2)c2ccccc2Cl)c1 (some centres not stated),inactive,6.42,inactive,
CNC(=O)Cn1cc(-c2ccc3c(c2)C(F)CC32NC(=O)N(CC(=O)N(Cc3ccc(F)cc3)[C@@H](C)C(F)(F)F)C2=O)cn1 (some centres not stated),0.132 µM (active),8.67,inactive,
CN(C)[C@@H]1C(=O)C(C(N)=O)=C(O)[C@@]2(O)C(=O)C3=C(O)c4c(O)ccc(Cl)c4[C@@H](O)[C@H]3C[C@@H]12,8.41 µM (active),-3.2,inactive,
CC(C)(C)NCC(O)COc1ccccc1OCC1CCCO1 (configuration not stated),0.015 µM (active),-5.68,inactive,
CCN1CCN(Cc2ccc(NC(=O)c3ccc(C)c(/C=C/c4cnc5[nH]ccc5c4OC)c3)cc2C(F)(F)F)CC1,20.6 nM (active) and 83.3 nM (active),,6.31 µM (active),3.16 µM (active)
Cc1cc(Oc2ccc3nc(COc4ccc(CC5SC(=O)NC5=O)cc4)n(C)c3c2)cc(C)c1N (configuration not stated),16.6 µM (active),-6.08,inactive,
Nc1ncnc2nc[nH]c12,inactive,2.49,inactive,
CCCCCN=C(N)N/N=C/c1c[nH]c2ccc(OC)cc12,2.66 µM (active),,23.1 µM (active),13 µM (active)
N/C(=N\N=C\c1ccc(Cl)cc1)N/N=C/c1ccc(Cl)cc1,inactive,-4.76,inactive,
CC(C)(C)NC(=O)c1cncn1C1CCN(c2ccc(-c3nnc(C(F)(F)F)o3)cn2)CC1,2.95 µM (active),-14,2.82 µM (active),
COc1ccc(C(=O)c2ccccc2O)c(O)c1,9.44 µM (active),11.3,inactive,
CCC[C@@H]1C[C@@H](C(=O)N[C@@H]([C@H]2O[C@H](SC)[C@H](O)[C@@H](O)[C@H]2O)[C@H](C)Cl)N(C)C1,inactive,5.6,inactive,
CCc1c(C(=O)NNC(=O)[C@@H](O)c2cc(F)cc(F)c2)ccc(O)c1C,9.2 µM (active),-4.91,inactive,
NCC(=O)Nc1cncc(-c2nn3c(=O)cc(N4CCNCC4)nc3s2)c1,inactive,-17.3,inactive,
